Source: PubChem (National Center for Advancing Translational Sciences (NCATS))
Shown are actives, neighbours in structure and some others; about 20% of the full set was active somewhere.
Shiga toxin inh: blocks Shiga toxin action in Vero cells; Vero cells, Shiga toxin protein synthesis inhibition reporter; inhibition, % at 38.7 µM; 290,000 compounds, 9.2% hits; AID 2315; in the data active = inhibition mostly above about 28%, no sharp cut-off; inactive = mostly below about 43%; note: 0% is about no effect
Pf growth 96h: P. falciparum growth inhibition at 96 hours. P. falciparum luciferase reporter growth, 96 h. Potency, µM (doses to about 28.7 µM), without a hit: at the top dose activity change, negative = inhibition, most hits filed as inhibitors. 320,000 compounds, 6.9% hits; note: potency is the fitted concentration of half-maximal effect; % is set by controls: 0 for no effect and ±100 for the full control effect
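Luminescence readout: decreased luciferase signal marks inhibited growth of reporter-expressing P. falciparum in infected red cells (2% hematocrit, 0.05% parasitemia final), exposed to compound two generations (96 h, 37 C, 5% CO2).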
HCMV antiviral: inhibitors of human cytomegalovirus | HFF cells, HCMV-luciferase reporter, 72 h; hits give low values | activity change, negative = inhibition, % at 57.5 µM | 410,000 compounds, 4.5% hits | AID 1259415; in the data active = activity change below about -60%; inconclusive = no clear call, values can overlap the other calls; inactive = above about -39%; note: % is set by controls: 0 for no effect and ±100 for the full control effect
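Human foreskin fibroblasts infected with luciferase-reporter HCMV at MOI 1 PFU/cell, compounds at two doses. Luciferase measured 72 h post infection; normalized to buffer-only basal and Salinomycin (10uM) controls.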
CHX counter: counter-screen hit for Shiga toxin inhibitors, cycloheximide; max response, %; 300,000 compounds, 12% hits; cell reporter, cycloheximide protein synthesis inhibition counterscreen; AID 2314; in the data active = max response mostly above about 13%, no sharp cut-off; inactive = mostly below about 14%; note: read at 38.3 µM for the half of the compounds with a filed dose; 0% is about no effect
Pf growth 48h: P. falciparum growth inhibition at 48 hours (one generation) | 310,000 compounds, 5.9% hits | Potency, µM (series often up to 28.7 µM), without a hit: at the highest dose activity change, negative = inhibition, most hits filed as inhibitors | P. falciparum luciferase growth in erythrocytes, 48 h; note: potency is the fitted concentration of half-maximal effect; % is set by controls: 0 for no effect and ±100 for the full control effect
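Luciferase-expressing P. falciparum in infected erythrocytes (2% hematocrit, 0.1% parasitemia final) in RPMI 1640/0.5% Albumax were exposed to compound for 48 hours at 37 C, 5% CO2; growth read as luminescence.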
An asterisk follows results filed as active; ? = inconclusive; . = not tested or not shown; [ ] = remark or other dose. Unless noted, calls come from the whole dose curve; as a rule, active = well fitted inhibition curve with a large enough effect; inconclusive = small, poorly fitted or top-dose-only effect, or another doubt; inactive = no such curve, though single readings can be large or run the other way.

SMILES | Shiga toxin inh | Pf growth 96h | HCMV antiviral | CHX counter | Pf growth 48h
Cc1cccc(CC2SC(N3CCN(c4ccccc4)CC3)=NC2=O)c1 (stereo not given) | -3.7 | ? | ? | -0.8 | -8.1%
O=C(Nc1ccc2oc(-c3cccnc3)nc2c1)c1cccnc1 | 33.6 | ? | 4.8 | -2.3 | -3.5%
CC(/C=C/c1ccccc1)=N/O | 21.8 | 54.0% | -25.1 | 18.9* | 39.0%
COc1cc(F)ccc1-c1cc(C(=O)NCc2ccc(F)cc2)[nH]n1 | . | . | -37.9 | . | .
Cc1cccc(Cl)c1N=CN1c2ccccc2-n2cccc2C1CCc1ccccc1 (stereo not given) | . | . | 8.1 | . | .
COc1ccc(OC)c(Cc2nnc(CCC(=O)N3CCN(C4CCCC4)CC3)o2)c1 | 99.1* | -11.0% | 75.7 | 40.2* | 4.5%
CCc1c(C)sc(NC(=O)c2cc(-c3cc(OC)ccc3OC)on2)c1C#N | -4.8 | ? | -67.8* | -0.2 | -5.0%
C/C(CCC1CC(C)OC1=O)=N/Nc1nc(-c2ccccc2)cs1 (stereo not given) | 44.1* | 35.6% | 15.4 | 21.8* | 21.0%
O=C(NNC(=S)Nc1ccccc1Cl)C1CC1 | 12.5 | 26.3% | -7.2 | -5.0 | 11.4%
O=C(CCN1C(=O)c2ccccc2C1=O)Nn1cnnc1 | 14.3 | 2.94µM* | -16.7 | -2.0 | -1.2%
Cc1ccc(Cl)cc1N1CCN(C(=O)C2CCN(Cc3nc(-c4ccc(Cl)cc4)oc3C)CC2)CC1 | . | . | 1.0 | . | .
O=C(Nn1cnnc1)C1Cc2ccccc2CN1S(=O)(=O)c1ccc(F)cc1 (stereo not given) | 6.1 | 8.28µM* | 42.3 | 2.8 | 15.7%
CCOC(=O)Cc1nn(CC)c(=O)c2ccccc12 | -13.5 | 10.1% | -22.8 | -1.6 | 44.2%
CC(=O)NC12CC3CC(C1)CC(C(=O)OCC(=O)c1cc(C)n(C)c1C)(C3)C2 | . | . | 40.9 | . | .
O=C(NCCc1c[nH]c2ccccc12)c1cc([N+](=O)[O-])cc([N+](=O)[O-])c1 | -2.7 | 12.9% | 12.9 | 1.5 | 1.3%
COc1ccc(-c2c(C#Cc3ccsc3)c3cc(-c4ccc5c(c4)OCO5)ccc3n2C)cc1 | . | ? | -71.2* | . | ?
c1ccc(CC2CCN(Cc3ccccn3)CC2)cc1 | 14.9 | -10.7% | 4.0 | 5.3 | ?
O=C(N/N=C/c1coc2ccccc2c1=O)c1cccc([N+](=O)[O-])c1 | -2.5 | 5.86µM* | -34.3 | -2.2 | -2.9%
COc1ccc(NC(=O)CN(C)CC(=O)Nc2ccc(Cl)c(S(=O)(=O)N(C)C)c2)cc1 | 44.6 | ? | -30.0 | 1.1 | -14.9%
CCC(C)(C)NC(=O)CCCSc1nc2ccccc2[nH]1 | 14.7 | 21.9% | 0.0 | 13.3 | 13.9%
O=C(Cc1ccccc1)N/N=C/c1cccc([N+](=O)[O-])c1 | 11.8 | -24.2% | ? | 9.6* | 5.3%
CCOC(=O)c1c(C)oc2nc(C)nc(NCCCN3CCN(c4ccc(F)cc4)CC3)c12 | . | . | 0.2 | . | .
CC(=O)c1ccc(NC(=O)Cn2cc(S(=O)(=O)Cc3cccc(Cl)c3)c3ccccc32)cc1 | . | . | 0.0 | . | .
COc1ccc(Cn2c(=O)[nH]c3cc(C(=O)N4CCN(c5ccc(OC)cc5)CC4)ccc3c2=O)cc1 | -15.5 | 24.3% | . | -5.2 | -26.2%
CCc1nnc(NC(=O)c2cc3c(s2)CCCCC3)s1 | . | . | 29.2 | . | .
SMILES | Shiga toxin inh | Pf growth 96h | HCMV antiviral | CHX counter | Pf growth 48h
Cc1cc(C)c(S(=O)(=O)N2CCCCC2)c(C)c1N(C)S(=O)(=O)c1ccc(Cl)cc1 | -1.4 | ? | ? | -0.4 | 9.28µM*
O=C(Nc1cccnc1)c1ccccc1O | 57.6* | . | 23.7 | 20.7* | 54.0%
CCCCCN(CCCCC)C(=O)C(CCC(=O)O)NC(=O)c1ccc(Cl)c(Cl)c1 (stereo not given) | . | -8.5% | -60.7* | . | -1.0%
CC1(C)CC(=O)C(N=Nc2cc(S(=O)(=O)N3CCOCC3)ccc2Cl)=C(O)C1 | 3.5 | 0.5% | . | -1.0 | ?
CC(NC(=O)Cc1ccc(NC(=O)N2CCSc3ncccc32)cc1)c1ccccc1 (stereo not given) | . | . | 0.0 | . | .
Cc1ccc2nc(N3CCN(C)CC3)c(C=O)c(=O)n2c1 | -4.5 | 16.6% | ? | -2.3 | 17.4%
CCOc1ccc(N2C(=O)/C(=C/c3ccccn3)SC2=S)cc1 | -3.6 | 15.6% | . | -2.0 | 31.4%
COc1cccc(OCC(O)CN2C(C)CCCC2C)c1 (stereo not given) | -16.7 | -4.6% | -1.1 | -3.3 | 20.2%
CN(Cc1ccccc1)C(=O)c1ccc2nc([C@@H]3O[C@H](CO)[C@H](O)[C@H](O)[C@H]3O)[nH]c2c1 | . | . | -2.2 | . | .
Cc1c(O)ccc(-c2[nH]ncc2-c2nc3ccccc3s2)c1O | -14.7 | . | ? | 1.7 | -13.4%
CC(=O)N1CCN(C2=NC(=O)C(=C3CCCCC3)S2)CC1 | 18.7* | -19.1% | 35.3 | 14.7 | ?
C[C@H](NC(=O)c1ccccc1Cl)C(=O)OCC(=O)N1CC2(C)CC1CC(C)(C)C2 (stereo not given in full) | 8.2 | 8.7% | -12.7 | 12.1* | 15.5%
Clc1nnc2c3ccccc3ccn12 | . | . | -3.8 | . | .
CCOc1cc(CNC(C)(C)C)ccc1OCC(=O)Nc1cccc(C(F)(F)F)c1 | -11.7 | 43.3%[1.15 µM] | -20.3 | -2.9 | 6.57µM*
Oc1ccc(N=Nc2ccc3ccccc3c2)cc1 | . | 353.8% | 117.9 | 40.3* | 304.9%
CC(C)CC1(C(=O)NCCc2c[nH]c3ccccc23)C=CCN1C(=O)c1ccccc1 (stereo not given) | 10.9 | 10.4µM* | 23.6 | 10.2 | ?
CC1(Cc2ccc3c(c2)OCO3)C(=O)Nc2ccc(-c3cccc(C(F)(F)F)c3)cc21 (stereo not given) | . | . | -7.6 | . | .
COc1ccc(CN2C(=O)C(CC(=O)NCc3ccco3)CC(C(=O)N3CCOCC3)=C2C)cc1 (stereo not given) | . | . | 0.3 | . | .
Cc1ccc2c(cnn2C(=O)CCC(=O)NCc2ccccc2Cl)c1 | -3.6 | 19.8% | 28.3 | 2.5 | 30.7%
O=C(Nc1ccc(Nc2ccccc2)cc1)C(Cl)(Cl)Cl | 49.0* | ? | -29.8 | 26.7* | ?
NC(=O)c1ccc(NCCc2ccccc2)c([N+](=O)[O-])c1 | 9.7 | ? | -26.3 | 15.5* | 21.5%
O=C(NNC(=O)c1cccc(S(=O)(=O)Nc2ccccc2F)c1)c1ccncc1 | . | . | 30.0 | . | .
CC(C)(C)CC(=O)Nc1cccc(-c2cn3cccnc3n2)c1 | 87.4* | -45.1%[1.15 µM] | 38.9 | 37.9* | 135.5%
CCC(CO)Oc1cc(NCc2ccccc2OC)c2ncn(C(C)C)c2c1 (stereo not given) | . | . | -15.6 | . | .
COc1ccc(OC)c(NC(=O)C(=O)c2cn(CC(=O)N3CCCC3)c3ccccc23)c1 | -1.8 | 4.65µM* | -13.1 | -0.5 | 9.28µM*
Cc1ccc(C(=O)OCc2cn3ccccc3n2)cc1 | 14.7 | 31.0% | -26.1 | 14.9* | 71.0%
Clc1ccc(OCCSc2ncccn2)c(Br)c1 | 117.9* | 8.0% | 93.2 | 41.2* | 82.7%
